# Results: PubChem BioAssay (EPA / NIEHS)
# Several values for one entry are separate records, joined by “and”; a condition that tells them apart may be missing. Equal entries are not always repeated. Results filed as inconclusive are left out. Activity calls are given as the source filed them. The calls were made as follows, unless noted: active = hit-call score of the fitted dose curve at least 0.9, where 1 is the maximum; inactive = score below 0.9.
# Columns and labels:
# [1] = target: Estrogen receptor (Homo sapiens) (UniProt P03372); assay: CCTE_Deisenroth_AIME_384WELL_LUC_Active: CCTE's 384-well Estrogen Receptor Transactivation Assay with AIME metabolic competence (ERTA luciferase; metabolism positive), Deisenroth Lab (AID 2284030; active = hit-call score of the fitted dose curve at least 0.9, where 1 is the maximum)
# In short: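 Chemicals (10-point, 0.002-200 uM) were first incubated 2 hours with alginate-immobilized induced male Sprague Dawley rat liver S9. The conditioned medium was then applied to VM7Luc4E2 cells for 24 hours, with ER luciferase induction read by luminescence relative to 17beta-estradiol.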
# [2] = CCTE_Shafer_MEA_acute_burst_number: CCTE's Neural Acute Assay for Single-Electrode Bursts, Shafer Lab (AID 2284013)
# In short: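 Burst totals were derived with adaptive spike detection (8x rms threshold) on filtered signals from rat cortical cultures; change relative to pre-treatment baseline after 40-min compound exposure (0.03-40 uM) was fitted in the negative direction against DMSO.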
# [3] = CCTE_Shafer_MEA_acute_burst_duration_mean: CCTE's Neural Acute Assay for Mean Burst Duration, Shafer Lab (AID 2284014);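 also: hits are decreases in mean burst duration relative to DMSO controls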
# In short: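 Acute exposure of mature rat cortical networks (DIV 13 or 15) grown on microelectrode arrays to 0.03-40 uM compound. Mean burst duration compared with the 40-min pre-dose baseline over a 40-min post-dose recording at 37 C.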
# [4] = CCTE_Shafer_MEA_acute_per_burst_spike_number_mean: CCTE's Neural Acute Assay for Average Number of Spikes Per Burst, Shafer Lab (AID 2284015);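 also: hits are decreases in mean spikes per burst versus baseline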
# In short: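 Read-out: percent change in mean spikes per burst, each well's post-exposure 40-min recording versus its own 40-min baseline. Rat cortical cultures, DIV 13 or 15, compounds 0.03-40 uM; DMSO is negative control, loss-of-signal fitting.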
# [5] = CCTE_Shafer_MEA_acute_interburst_interval_mean: CCTE's Neural Acute Assay for Mean Interburst Interval, Shafer Lab (AID 2284016);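 also: percent change of mean interburst interval versus each well's own pre-dose baseline; curves fitted for decrease in interburst interval relative to DMSO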
# In short: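 Rat cortical cultures, DIV 13/15; 20 min equilibration, 40 min baseline, compound 0.03-40 uM, 40 min re-recording, 37 C. Spikes detected at 8x rms noise (300-5000 Hz band-pass). Endpoint: % change in interburst interval, fitted in loss direction vs DMSO.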
# [6] = CCTE_Shafer_MEA_acute_burst_percentage_mean: CCTE's Neural Acute Assay for Percentage of Spikes in a Burst, Shafer Lab (AID 2284017);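 as to AC50: curve fitted for loss of signal so potency reflects decreased burst percentage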
# In short: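 Rat cortical cultures, DIV 13/15, 37 C. Spikes detected at 8x rms noise (300-5000 Hz band-pass). Burst spikes/total spikes averaged across electrodes per well; % change post- vs pre-treatment (40 min each), loss-of-signal fit vs DMSO.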
# [7] = CCTE_Shafer_MEA_acute_burst_percentage_std: CCTE's Neural Acute Assay for Standard Deviation of Burst Percentage, Shafer Lab (AID 2284018);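 also: fitted in the negative direction so actives lower burst percentage SD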
# In short: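 Primary rat cortical neurons on 16-electrode MEA wells were recorded 40 min at baseline (DIV 13 or 15), then 40 min after compound (0.03-40 uM), at 37 C. Well value is SD across electrodes of spikes-in-bursts/total spikes; endpoint is percent change, DMSO-referenced.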
# [8] = CCTE_Shafer_MEA_acute_per_network_burst_spike_number_mean: CCTE's Neural Acute Assay for Average Number of Spikes in a Network Burst, Shafer Lab (AID 2284019);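 as to AC50: curve fitted for loss of signal so actives reduce spikes per network burst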
# In short: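 Acute exposure of rat primary cortical networks (DIV 13/15) on MEAs; adaptive spike detection at 8x rms noise, 37 C. Percent change in spikes per network burst after 40 min with compound (0.03-40 uM), negative direction vs DMSO.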
# [9] = CCTE_Shafer_MEA_acute_per_network_burst_spike_number_std: CCTE's Neural Acute Assay for Standard Deviation of Number of Spikes in a Network Burst, Shafer Lab (AID 2284020);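 also: fitted for decrease in spike-number SD versus DMSO so actives lower it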
# In short: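 Acute MEA exposure, rat cortical neurons, 0.03-40 uM. Per-well % change versus own baseline; DMSO as negative control.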
# [10] = CCTE_Shafer_MEA_acute_per_network_burst_electrodes_number_mean: CCTE's Neural Acute Assay for Mean Number of Electrodes in a Network Burst, Shafer Lab (AID 2284021);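 also: curves fitted for decreases only so hits reduce electrodes per burst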
# In short: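 Rat primary cortical neurons on 48-well MEAs, DIV 13 or 15, were treated at 0.03-40 uM. Spikes were detected at 8x rms noise and recorded at 37 C. The mean electrodes per network burst in a 40 min exposure recording was expressed as percent change from a 40 min baseline.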
# [11] = CCTE_Shafer_MEA_acute_network_burst_percentage: CCTE's Neural Acute Assay for Percentage of Network Bursts, Shafer Lab (AID 2284022);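 also: curves fitted for loss so actives lower network burst percentage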
# In short: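 Rat primary cortical neuron networks on 48-well MEA plates, DIV 13 or 15, treated acutely with compound (0.03-40 uM, at least three wells). Percent of spikes within network bursts compared between 40-min recordings before and during exposure at 37 C, expressed as percent change.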
# [12] = CCTE_Shafer_MEA_acute_cross_correlation_area: CCTE's Neural Acute Assay for Area of Cross Correlation, Shafer Lab (AID 2284024);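 also: curves fitted for loss of cross-correlation area so actives lower synchrony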
# In short: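 Rat primary cortical neurons on 48-well MEA, DIV 13 or 15; compounds 0.03-40 uM. Baseline and post-exposure 40 min recordings at 37 C; percent change in area under pooled inter-electrode cross-correlation near zero lag, relative to DMSO.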
# [13] = CCTE_Shafer_MEA_acute_cross_correlation_HWHM: CCTE's Neural Acute Assay for Cross Correlation at Half Width at Half Maximum, Shafer Lab (AID 2284026);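 also: percent change per well from pre-dose baseline in spike cross-correlogram half width; hits are a decrease in cross-correlogram half width relative to DMSO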;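 as to outcome: spontaneous network firing of rat primary cortical neurons on multiwell microelectrode arrays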
# In short: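 Rat primary cortical neurons on 48-well MEA plates; 40-min baseline and 40-min post-exposure recordings at 37 C on DIV 13 or 15, compounds 0.03-40 uM. Spikes detected at 8x rms noise; percent change in cross-correlogram HWHM per well vs baseline.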
# [14] = CCTE_Shafer_MEA_acute_synchrony_index: CCTE's Neural Acute Assay for Synchrony, Shafer Lab (AID 2284027);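 also: network synchrony index of spontaneous spiking in primary rat cortical neurons on MEAs; fitted for loss of signal so actives lower synchrony relative to DMSO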
# In short: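 The synchrony index is taken as percent change per well between a 40 min baseline and a 40 min recording with compound (0.03–40 uM), at 37C. Rat cortical cultures on multiwell MEAs at DIV 13 or 15, spike threshold 8× rms noise.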
# [15] = CCTE_Shafer_MEA_dev_firing_rate_mean: CCTE's Neural Network Formation Assay for Mean Firing Rate, Shafer Lab (AID 2284031);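 as to AC50: curve fitted for loss of firing so AC50 reflects decreased mean firing rate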
# In short: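 Spike frequency (spikes/recording length, averaged over active electrodes) was recorded on days 5, 7, 9 and 12 and collapsed to AUC; rat cortical cultures received compound continuously over 12 days of network development.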
# [16] = CCTE_Shafer_MEA_dev_per_burst_spike_percent: CCTE's Neural Network Formation Assay for Percent of Spikes in a Burst, Shafer Lab (AID 2284032);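 as to AC50: fitted as a decrease in burst spike percentage below DMSO baseline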
# In short: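 Value is trapezoidal AUC over recordings on days 5, 7, 9 and 12 of the well-mean fraction of spikes falling in single-electrode bursts; rat cortical cultures exposed continuously from plating, treatment renewed DIV 5 and 9, fitted downward against DMSO.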
# [17] = target: Estrogen receptor (Homo sapiens) (UniProt P03372); assay: CCTE_Deisenroth_AIME_96WELL_LUC_Active: CCTE's 96-well Estrogen Receptor Transactivation Assay with AIME metabolic competence (ERTA luciferase; metabolism positive), Deisenroth Lab (AID 2284023; active = hit-call score of the fitted dose curve at least 0.9, where 1 is the maximum)
# In short: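 Metabolism-positive mode: induced rat hepatic S9 in alginate microspheres conditions test solutions (0.002 - 200 uM, 10 points) for 2 hours. VM7Luc4E2 ER luciferase reporter cells then exposed 24 h; positive-direction fit against 17beta-estradiol, n=4 typical.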
# [18] = target: Estrogen receptor (Homo sapiens) (UniProt P03372); assay: CCTE_Deisenroth_AIME_96WELL_LUC_Inactive: CCTE's 96-well Estrogen Receptor Transactivation Assay without AIME metabolic competence (ERTA luciferase; metabolism negative), Deisenroth Lab (AID 2284025; active = hit-call score of the fitted dose curve at least 0.9, where 1 is the maximum)
# In short: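 Metabolism-negative arm: chemicals (0.002–200 uM, 10 points) incubated 2 h with alginate-water microspheres, then medium moved onto VM7Luc4E2 cells for 24 h luciferase read-out. Positive direction vs 17beta-estradiol; n≥4 experiments.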
# [19] = CCTE_Deisenroth_AIME_96WELL_CTox_Active: Cytotoxicity Assessment (CTOX) in CCTE's 96-well Estrogen Receptor Transactivation Assay with AIME metabolic competence (metabolism positive), Deisenroth Lab (AID 2284028; active = hit-call score of the fitted dose curve at least 0.9, where 1 is the maximum)
# In short: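 Cytotoxicity in VM7Luc4E2 breast cells after 24 h exposure to medium from a 2 h metabolic pre-incubation with induced rat hepatic S9 in alginate microspheres; fluorescent live-cell protease readout, 10-point series 0.002–200 uM, n=4.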
# [20] = CCTE_Deisenroth_AIME_96WELL_CTox_Inactive: Cytotoxicity Assessment (CTOX) in CCTE's 96-well Estrogen Receptor Transactivation Assay without AIME metabolic competence (metabolism negative), Deisenroth Lab (AID 2284029; active = hit-call score of the fitted dose curve at least 0.9, where 1 is the maximum)
# In short: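 Metabolism-negative mode: alginate-water lids without rat S9, 2 h pre-incubation of 10-point series (0.002 - 200 uM). Conditioned medium on VM7Luc4E2 cells 24 h; loss of fluorescent live-cell protease signal marks cytotoxicity.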
# Chain of Estrogen receptor (Homo sapiens) (P03372 whole entry, looked up): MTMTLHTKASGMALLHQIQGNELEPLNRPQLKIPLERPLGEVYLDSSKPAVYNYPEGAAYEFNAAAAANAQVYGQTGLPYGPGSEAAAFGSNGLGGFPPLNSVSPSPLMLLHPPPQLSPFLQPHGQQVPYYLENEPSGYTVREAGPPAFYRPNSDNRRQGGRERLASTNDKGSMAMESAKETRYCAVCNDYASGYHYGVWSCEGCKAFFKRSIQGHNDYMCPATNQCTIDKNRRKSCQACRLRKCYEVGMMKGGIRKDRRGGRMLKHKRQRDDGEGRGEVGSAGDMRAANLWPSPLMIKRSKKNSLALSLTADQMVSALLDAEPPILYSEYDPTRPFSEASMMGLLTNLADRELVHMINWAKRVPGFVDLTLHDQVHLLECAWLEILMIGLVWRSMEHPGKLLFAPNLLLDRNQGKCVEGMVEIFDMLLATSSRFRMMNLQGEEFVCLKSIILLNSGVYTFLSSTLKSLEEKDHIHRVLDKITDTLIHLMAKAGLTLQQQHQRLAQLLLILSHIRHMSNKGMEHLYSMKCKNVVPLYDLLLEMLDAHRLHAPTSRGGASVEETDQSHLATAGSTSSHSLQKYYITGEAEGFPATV
smiles,measurement,setting,value
CC1=C(C(=O)Nc2ccccc2)SCCO1,outcome,[1],inactive
CO/C=C(/C(=O)OC)c1ccccc1Oc1cc(Oc2ccccc2C#N)ncn1,outcome,[2],inactive
same,outcome,[3],inactive
same,outcome,[4],inactive
same,AC50,[5],11.1 µM (active)
same,AC50,[6],10.2 µM (active)
same,outcome,[7],inactive
same,outcome,[8],inactive
same,outcome,[9],inactive
same,AC50,[10],7.21 µM (active)
same,AC50,[11],11.1 µM (active)
same,outcome,[12],inactive
same,outcome,[13],inactive
same,AC50,[14],10.7 µM (active)
same,AC50,[15],925 nM (active) and 1.71 µM (active)
same,AC50,[16],1.64 µM (active) and 1.26 µM (active)
COP(=S)(OC)Oc1nc(Cl)c(Cl)cc1Cl,outcome,[2],inactive
same,outcome,[3],inactive
same,outcome,[5],inactive
same,AC50,[6],0.102 µM (active)
same,outcome,[7],inactive
same,outcome,[8],inactive
same,AC50,[9],0.358 µM (active)
same,outcome,[10],inactive
same,outcome,[11],inactive
same,outcome,[12],inactive
same,outcome,[13],inactive
same,outcome,[14],inactive
same,outcome,[15],inactive
same,outcome,[16],inactive
CCON=C(CC)C1=C(O)CC(c2c(C)cc(C)cc2C)CC1=O (stereo not given),outcome,[1],inactive
COP(N)(=O)SC (stereo not given),outcome,[2],inactive
same,outcome,[3],inactive
same,outcome,[4],inactive
same,outcome,[5],inactive
same,outcome,[6],inactive
same,outcome,[7],inactive
same,outcome,[8],inactive
same,outcome,[9],inactive
same,outcome,[10],inactive
same,outcome,[11],inactive
same,outcome,[12],inactive
same,outcome,[13],inactive
same,outcome,[14],inactive
same,outcome,[1],inactive
same,outcome,[15],inactive
same,outcome,[16],inactive
COc1ccc(C(c2ccc(OC)cc2)C(Cl)(Cl)Cl)cc1,outcome,[2],inactive
same,outcome,[3],inactive
same,outcome,[4],inactive
same,outcome,[5],inactive
same,AC50,[6],19.9 µM (active)
same,outcome,[7],inactive
same,outcome,[8],inactive
same,outcome,[9],inactive
same,AC50,[10],6.83 µM (active)
same,AC50,[11],19.9 µM (active)
same,AC50,[17],1.1 µM (active)
same,outcome,[12],inactive
same,AC50,[18],3.77 µM (active)
same,outcome,[13],inactive
same,AC50,[14],27.4 µM (active)
same,AC50,[19],102 µM (active)
same,AC50,[20],72.4 µM (active)
same,outcome,[15],inactive
same,AC50,[16],4.51 µM (active)
Cc1ccc(-c2c(Cl)nc(C#N)n2S(=O)(=O)N(C)C)cc1,outcome,[2],inactive
same,outcome,[3],inactive
same,outcome,[4],inactive
same,AC50,[5],6.03 µM (active)
same,outcome,[6],inactive
same,outcome,[7],inactive
same,outcome,[8],inactive
same,outcome,[9],inactive
same,outcome,[10],inactive
same,outcome,[11],inactive
same,outcome,[12],inactive
same,outcome,[13],inactive
same,outcome,[14],inactive
same,AC50,[15],18 µM (active)
same,AC50,[16],18.3 µM (active)
O=C(O)COc1nc(Cl)c(Cl)cc1Cl,outcome,[1],inactive
CC(C)(C)c1ccc(CSc2cnn(C(C)(C)C)c(=O)c2Cl)cc1,AC50,[2],0.019 µM (active)
same,AC50,[3],5.1 µM (active)
same,AC50,[4],3.63 µM (active)
same,AC50,[5],0.492 µM (active)
same,AC50,[6],2.67 µM (active)
same,outcome,[7],inactive
same,AC50,[8],1.64 µM (active)
same,AC50,[9],2.12 µM (active)
same,AC50,[10],1.37 µM (active)
same,AC50,[11],3.29 µM (active)
same,AC50,[12],0.0277 µM (active)
same,AC50,[13],4.43 µM (active)
same,AC50,[14],3.24 µM (active)
same,AC50,[15],0.00492 µM (active)
same,AC50,[16],0.00382 µM (active)
CS/C(C)=N/OC(=O)N(C)SN(C)C(=O)O/N=C(\C)SC,outcome,[2],inactive
same,outcome,[3],inactive
same,outcome,[4],inactive
same,AC50,[5],29.7 µM (active)
same,AC50,[6],25.5 µM (active)
same,outcome,[7],inactive
same,AC50,[8],20 µM (active)
same,AC50,[9],25.3 µM (active)
same,AC50,[10],20 µM (active)
same,outcome,[11],inactive
same,outcome,[12],inactive
same,outcome,[13],inactive
same,AC50,[14],27.8 µM (active)
